Most compounds without a hit are left out; they make up all but 5.9% or so of the library.
RORgamma inh – inhibitors of mouse ROR gamma transcriptional activity. Potency, µM (series often up to 53.6 µM), without a hit: at the highest dose activity change, negative = inhibition, usual class: inhibitors. Drosophila S2 Gal4-RORgamma UAS-luciferase reporter, 20 h. AID 2551. actives 5.4% (n = 310,000); further: potency means the concentration at half of the fitted maximal effect; nearly all actives have a fitted effect of over 60% in size
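Stable Schneider cell line, Gal4 DNA-binding domain fused to ROR gamma, UAS-luciferase. Cmpd 1 hr RT → CuSO4 700 uM final → 20 hr RT → luciferase reagent 10 min → luminescence.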
GALK inhibitor – inhibitors of human galactokinase; P51570; Purified GALK, Kinase-Glo residual ATP luminescence; actives 0.007% (n = 270,000); Potency, µM (top dose mostly 57.5 µM), for the others: at the top dose activity change, negative = inhibition, actives largely listed as inhibitors; further: potency means the concentration at half of the fitted maximal effect
Target sequence (P51570 whole entry, looked up): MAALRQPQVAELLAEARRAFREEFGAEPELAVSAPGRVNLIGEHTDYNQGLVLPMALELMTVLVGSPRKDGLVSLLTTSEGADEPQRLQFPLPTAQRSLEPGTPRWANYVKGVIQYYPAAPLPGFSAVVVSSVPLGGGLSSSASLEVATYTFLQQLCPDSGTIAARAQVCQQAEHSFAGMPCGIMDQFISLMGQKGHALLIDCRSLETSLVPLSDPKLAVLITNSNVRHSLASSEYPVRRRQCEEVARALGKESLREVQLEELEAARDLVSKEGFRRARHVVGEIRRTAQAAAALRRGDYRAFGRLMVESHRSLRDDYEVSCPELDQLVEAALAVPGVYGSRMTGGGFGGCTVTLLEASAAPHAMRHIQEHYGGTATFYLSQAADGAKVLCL
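The enzyme phosphorylates galactose (100 uM) using ATP (35 uM); inhibition is detected as higher residual ATP, quantified by bioluminescence after 1 h reaction at room temperature, pH 8.0.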
TrxR1 inh – blocks rat thioredoxin reductase 1; O89049; recombinant rTrxR1, NADPH fluorescence consumption, selenite substrate; Potency, µM (top dose mostly 114 µM), without a hit: top-dose activity change, negative = inhibition, actives largely listed as inhibitors; actives 1% (n = 390,000); AID 588453; further: potency means the concentration at half of the fitted maximal effect; nearly all actives have a fitted effect of over 65% in size
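Rat TrxR1 (90 nM in the dispensed reagent) was pre-reduced with 400 uM NADPH for 5 min at room temperature, then incubated with compound for 15 min. After 400 uM selenite was added, NADPH fluorescence (Ex 340/Em 450 nm) was followed for 8 min.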
FBPA coupling cs – coupling enzyme interference in Giardia aldolase counter-screen | coupling enzyme system counterscreen, AmpLite Red fluorescence | activity change, negative = inhibition, % at 58.2 µM, hits read low | actives 0.67% (n = 290,000) | AID 2472; in the data active means activity change below about -30%
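First, compound is pin-transferred into glyceraldehyde-3-phosphate coupling-enzyme reagent at 57.5 uM final and held 10 min at RT. Next, substrate, coupling system and AmpLite Red are added. After 20 min RT, fluorescence (525/598 nm) is read.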
TrxR1 substrate – substrates of rat thioredoxin reductase 1 | AID 588456 | O89049 | purified TrxR1 substrate turnover, NADPH consumption readout | actives 0.01% (n = 390,000) | Potency, µM (series often up to 114 µM), for inactives: at the highest dose activity change, negative = substrate turnover; further: potency means the concentration at half of the fitted maximal effect; nearly all actives have a fitted effect of over 50% in size
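Rat TrxR1, dispensed at 90 nM, was prereduced with 400 uM NADPH (final) for 5 min at ~22 deg C, then incubated with compound 15 min before 400 uM selenite. A first-read NADPH fluorescence drop versus no-compound background flagged substrates.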
Gal4-VP16 FLuc – Gal4-VP16 reporter inhibition counter-screen; actives 3.5% (n = 310,000); Potency, µM (highest dose often 53.6 µM), without a hit: top-dose activity, negative = inhibition, hits mostly inhibitors; Drosophila S2 Gal4-VP16 UAS-luciferase, luminescence, 20 h; AID 2546;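 further: Gal4-VP16 expression switched on by copper sulfate through the metallothionein promoter; potency means the concentration at half of the fitted maximal effect; nearly all actives have a fitted effect of over 50% in size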
Numbers without * were called inactive; ? = inconclusive; / = no result shown; [ ] = remark or other dose. Unless noted, the call rests on the fitted dose curve; in most records, active means well fitted curve in the direction sought with a large enough effect; inconclusive means small, poorly fitted or top-dose-only effect, or another doubt; inactive means no such curve, though single readings can be large; an effect the other way counts as inactive or inconclusive. On the % scale 0 is the no-effect control and ±100 the full control effect.

SMILES	RORgamma inh	GALK inhibitor	TrxR1 inh	FBPA coupling cs	TrxR1 substrate	Gal4-VP16 FLuc
COc1ccc(Cl)cc1NC(=S)Nc1cccc(C)c1	11.2µM*	-0.3%	26.4%[57.1 µM]	0.7	8.0%[57.1 µM]	?
O=C(c1cnn(-c2ccc(F)cc2)c1-n1cccc1)N1CCN(c2cccc(Cl)c2)CC1	/	/	16.2%	/	-1.5%	/
C[C@H](CO)N1C[C@H](C)[C@@H](CN(C)C(=O)Nc2ccccc2)Oc2c(NC(=O)c3ccncc3)cccc2C1=O	/	/	-0.4%	/	7.7%	/
CCCCCCCCn1ccc(=N)cc1	?	-0.2%	7.0%[57.1 µM]	3.8	10.7%[57.1 µM]	7.08µM*
COc1ccc(CCNC(=S)NC(=O)c2cccc([N+](=O)[O-])c2)cc1OC	12.6µM*	-4.7%	-16.5%	/	-12.5%	15.8µM*
C=CCN1C(=O)/C(=C/c2ccc(OC)cc2)S/C1=N/c1nccs1	5.01µM*	-0.1%	5.1%[57.1 µM]	-1.3	2.0%[57.1 µM]	-24.9%
O=C(Nc1nc2ccccc2n1Cc1ccc(Cl)cc1)c1ccco1	0.708µM*	-0.2%	-4.5%[57.1 µM]	-4.3	15.9%[57.1 µM]	2µM*
C=CCNC(=S)N/N=C/c1ccc(C(C)(C)C)cc1	0.282µM*	-1.2%	-16.3%	-5.5	-9.2%	0.562µM*
O=C1C(=Cc2ccco2)CCC1=Cc1ccco1	/	/	2.82µM*	/	4.4%[57.1 µM]	/
Cc1ccc(-c2ccc(CCC(=O)O)n2-c2cccc(O)c2)cc1	42.7%	-1.2%	?	11.0	0.0%	8.4%
CCOc1ccc(NC(=O)CN(C)S(=O)(=O)c2ccc(-c3ccc(=O)[nH]n3)s2)cc1	10.7%	1.6%	8.4%	/	2.8%	-1.4%
O=C(c1ccco1)N(Cc1cccc(F)c1)C1CCS(=O)(=O)C1 (stereo not given)	-25.6%	4.5%	1.6%	0.9	0.4%	2.7%
O=C(O)C1Cc2ccccc2CN1C(=O)COc1ccc(Br)cc1 (stereo not given)	0.5%	0.3%	5.5%[57.1 µM]	5.8	8.6%[57.1 µM]	3.7%
C[C@@H](C[C@@H](O)[C@H](O)C(C)(C)O)[C@@H]1CC[C@]2(C)C3=CC[C@H]4C(C)(C)C(=O)CC[C@]4(C)[C@H]3CC[C@@]12C	4.47µM*	/	12.8%[57.1 µM]	1.8	1.7%	?
O=C(/C=C/c1cccnc1)c1ccccc1O	17.8µM*	-4.5%	-3.9%[2.29 µM]	1.3	-4.3%[2.29 µM]	?
Cc1cc(C)nc(NC(=O)/C=C/c2ccccc2Cl)n1	?	0.2%	12.8%	-0.6	7.2%[57.1 µM]	2.2%
Cc1ccc(-n2nc3c(N4CCC(C(=O)NCCc5ccccc5)CC4)nnc(C)c3c2C)cc1	/	/	4.5%	/	12.5%	/
S=c1[nH]nc(C2CCCCC2)n1/N=C/c1c(Cl)cccc1Cl	?	/	-8.6%	0.2	-4.8%	?
O=C(Cn1ncc(Cl)c(Cl)c1=O)N1CCN(S(=O)(=O)c2ccc3ccccc3c2)CC1	12.6µM*	-1.0%	?	3.9	7.3%	?
O=C(/C=C/c1ccco1)N(Cc1ccccc1)C1CCS(=O)(=O)C1 (stereo not given)	11.1%	-0.7%	-75.8%	2.4	5.8%[11.4 µM]	0.3%
CSc1ncccc1C(=O)Nc1nc2ccc(Oc3ccccc3)cc2s1	10µM*	2.6%	40.9%	-3.2	10.0%	?
COc1ccc(OCC(=O)NC(=S)NNC(=O)COc2ccc(Br)cc2Cl)cc1	10µM*	-0.9%	-6.2%[57.1 µM]	11.0	0.9%[57.1 µM]	3.1%[10 µM]
CN(C(=O)NC(=O)C1=C(N2CCOCC2)/C(=C/c2ccccc2)CC1)S(C)(=O)=O	25.7%	-0.8%	35.5µM*	4.4	70.5%	?
Oc1cccc2ccc(/C=C/c3ccccc3Br)nc12	3.98µM*	/	-0.4%	-5.8	3.3%	3.16µM*
Cc1cccc(Nc2nc(-c3cccs3)cs2)n1	?	-4.1%	-18.3%	0.3	-14.8%	?
SMILES	RORgamma inh	GALK inhibitor	TrxR1 inh	FBPA coupling cs	TrxR1 substrate	Gal4-VP16 FLuc
NC(=S)NC(=O)c1ccccc1	-25.0%	-3.0%	-12.9%	-0.6	-2.8%	-1.1%
CC[n+]1c(/C=C2/C=C(C)CC(C)C2)sc2ccccc21 (stereo not given)	-15.2%	4.9%	-21.3%	-5.2	0.6%	-23.3%
OC(CNC1CCCc2ccccc21)COc1c(Cl)cccc1Cl (stereo not given)	7.4%	0.7%	2.5%	0.2	-2.3%	-0.2%
O=C(O)C1CCN(C(=O)c2ccccc2N2C(=O)[C@@H]3Cc4c([nH]c5ccccc45)C(c4cccc(Cl)c4)N3C2=O)CC1 (stereo not given in full)	38.0%	/	4.5%	-0.3	4.1%	-2.4%
COc1cc(/C=N/Nc2ncc(C(F)(F)F)cc2Cl)cc(OC)c1OC	?	0.1%	7.9%	2.4	-4.5%	20µM*
COc1ccc(C=O)c2[nH]c3c(Cl)ncnc3c12	3.5%	-1.1%	-5.1%	-0.8	9.5%	-1.0%
COc1cc(/C=N/NC(=O)C(=O)NCC2CCCO2)cc(Cl)c1O (stereo not given)	11.8%	-3.1%	-10.3%	-0.6	-11.4%	-0.8%
CCn1c(C)nc2cc(-c3nnc(-c4c(-c5ccccc5)noc4C)o3)ccc21	?	1.5%	38.4%	3.9	30.8%	5.01µM*
CCOC(=O)C1=C(CCl)NC(=O)NC1c1ccc2c(c1)OCO2 (stereo not given)	?	1.6%	11.2µM*	-0.6	3.4%	?
O=C(CN(Cc1ccc(Br)cc1)S(=O)(=O)c1ccccc1)NCc1cccnc1	2.4%	6.6%	-9.8%	-9.1	-7.5%	-3.8%
CCCCOC(=O)c1ccc(-c2ccc(/C=N/NC(=S)NCC)o2)cc1	0.355µM*	-2.1%	2.4%[57.1 µM]	-0.5	4.4%[57.1 µM]	2.51µM*
O=C1c2cccc3cccc(c23)C(=O)N1CCN1CCN(C(=S)Nc2ccc(Cl)cc2)CC1	2.82µM*	-1.3%	-15.7%	-3.5	-11.0%	-7.1%
CCCCC(=O)N/N=C/c1ccc(Sc2cccc3cccnc23)o1	5.62µM*	0.5%	9.8%[57.1 µM]	-35.2*	10.9%[57.1 µM]	11.2µM*
COc1ccc(C2=CC3=C(Br)C(=O)C(C)(OC(=O)c4ccco4)C(=O)C3=CO2)cc1 (stereo not given)	-25.1%	4.2%	50.1µM*	0.2	-2.3%	-6.6%
Cc1ccc(C)c(S(=O)(=O)N2CCN(C(=O)Cn3c(C(F)(F)F)nc4ccccc43)CC2)c1	18.5%	-5.6%	-0.6%	2.2	-6.9%	5.3%
C#CCn1cc(/C=N/NC(=O)c2cc3ccccc3o2)c2ccccc21	17.8µM*	0.6%	10.2%	-1.5	6.7%	?
O=C(/C=C/c1cccc(O)c1)c1ccc(N2CCOCC2)cc1	3.55µM*	-4.5%	-16.1%	-2.9	-12.0%	?
Cc1ccc(NC(=S)N(Cc2ccccc2)C(C)C)cc1	10µM*	-2.2%	8.1%[57.1 µM]	0.3	1.7%[57.1 µM]	?
CCCCNC(=S)NNC(=O)c1cccnc1	?	-0.1%	-13.3%	2.0	-6.2%	11.2µM*
O=C(CCNC(=O)c1ccco1)Nc1ccc(OC(F)F)c(Cl)c1	11.3%	0.5%	9.5%	-0.6	1.1%	-15.3%
COc1ccc(C(=O)CCS(=O)(=O)c2ccc(C)cc2)cc1	5.62µM*	-2.7%	14.1µM*	-4.9	-0.3%	10µM*
Cc1[nH]n(-c2ncc(-c3ccccc3)s2)c(=O)c1C(c1ccc(Cl)cc1)C(C#N)C#N (stereo not given)	?	-3.2%	22.4µM*	5.3	-7.5%	?
O=C(OCC(=O)N1CCCc2ccccc21)c1cncc(Br)c1	?	0.0%	11.4%	-4.2	4.9%	1.12µM*
Cc1cccc2cc(/C=N/NC(=O)c3ccncc3)c(Cl)nc12	-3.6%	-1.0%	17.4%	0.7	8.8%	0.3%
